# Active and inactive are the calls of the source. Entries that show only a call come without a potency. The call rests on the fitted dose curve.
# Assay: Platelet Aggregation Secondary Assay for Inhibitors of Platelet Integrin alphallb-beta3
# Conditions: platelet-rich plasma, ADP-induced aggregation, absorbance 563 nm
# Source text: NIH Molecular Libraries Probe Production Network [MLPCN] NIH Chemical Genomics Center [NCGC] MLPCN Grant: 1 R03 MH083257-01 Assay Provider: Barry Coller, Rockefeller University NCGC Assay Overview: The alphaIIbbeta3 receptor plays a vital role in hemostasis and thrombosis, where receptor deficiency causes the hemorrhagic disorder, Glanzmann thrombasthenia, and uncontrolled receptor activation causes thrombosis and blood vessel occlusion. Small molecule inhibitors of alphaIIbbeta3, tirofiban and eptifibatide, have undesirable side effects thought to arise from conformational changes in alphaIIbbeta3. These changes transiently activate the receptor to cause spontaneous platelet aggregation and thrombus formation. […] This secondary assay measures platelet aggregation (Blue et al., 2008). Platelets are induced to aggregate and aggregation is tracked by the change in absorbance over time. Inhibitors of alphaIIbbeta3 block platelet aggregation and decrease the rate of change in absorbance.
# NCGC Assay Protocol Summary: Untreated 96-well polystyrene plates (Nunc, Rochester, NY) were blocked for at least 1 hour with HBMT (138 mM NaCl, 12 mM NaHCO3, 10 mM HEPES, 2.7 mM KCl, 0.4 mM NaH2PO4, 0.1% glucose, 0.35% BSA, pH 7.4). Compounds (33 uL in HBMT) and citrated platelet-rich plasma (67 uL) were added to the wells. After plates equilibrated at 37 C in the plate reader (SpectraMax; Molecular Devices, Sunnyvale, CA) for 10 minutes, aggregation was initiated by adding ADP (5 uM final concentration; Chrono-Log Corp, Havertown, PA). Absorbance (Abs) was measured at 563 nm every 10 seconds with 3 seconds of shaking between determinations for 8 minutes. Reference Blue R, Murcia M, Karan C, Jirouskova M, and Coller BS. Application of high-throughput screening to identify a novel alphaIIb-specific small- molecule inhibitor of alphaIIbbeta3-mediated platelet interaction with fibrinogen. Blood. 2008, 111(3):1248-56
Structure (SMILES),outcome,Potency
Cc1nn2c(=O)cc(N3CCNCC3)nc2s1,inactive,
CCc1nn2c(=O)c(F)c(N3CCNCC3)nc2s1,,8.3 µM (active)
O=c1cc(N2CCNCC2)nc2sc(C3CC3)nn12,inactive,
CCc1nn2c(=O)cc(N3CCNCC3)nc2s1,,8.4 µM (active)
CCc1nn2c(=O)cc(N3CCN(C)CC3)nc2s1,inactive,
CCc1nn2c(=O)c(C)c(N3CCNCC3)nc2s1,inactive,

# Source: PubChem BioAssay AID2639 (National Center for Advancing Translational Sciences (NCATS), 2010)
